Test results: the supplement of paper PMC7380943
Where a name gives a salt, the structure may show the parent alone. ± gives the standard deviation of the averaged measurements.

System: CLZ3 (HCA2 human fibroblast dual HR-NHEJ reporter)
Experiment: HR repair efficiency (tdTomato+ cells) relative to control (log10 fold); higher = more homologous recombination
Details: 5 µM; doxycycline 0.5 ug/mL
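Note: compound given one day before doxycycline, which switches on I-SceI endonuclease expression to create double-strand breaks within the integrated reporter.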

SMILES | HR repair efficiency (log10)
CC12CCC(CC1)C(C)(C)O2 [Eucalyptol] | 0.0216
COc1cc2ccc(=O)oc2c(O)c1O [Fraxetin] | 0.272
COc1cc2c(cc1O)C[C@H]1c3cc(O)c(OC)cc3CC[N@@+]1(C)C2 [Phellodendrine] | -0.099
O=c1cc(-c2ccc(O)c(O)c2)oc2c([C@@H]3O[C@H](CO)[C@@H](O)[C@H](O)[C@H]3O)c(O)cc(O)c12 [Orientin] | 0.0493
O=C(O)CC(O)C(=O)O (stereo not given) [Malic Acid] | -0.141
CC[C@@H]1[C@H]2CCCCN3[C@H]2[C@H](C[C@H]3[C@@H]2C[C@H](C)C(=O)O2)[C@@H]2[C@H]1OC(=O)[C@H]2C [Tuberostemonine] | -0.0247
C=C(C)C(=O)Cc1c(OC)ccc2ccc(=O)oc12 [Murrayone] | -0.312
O=C(/C=C/c1ccc(O)cc1)OC[C@H]1O[C@@H](Oc2c(-c3ccc(O)cc3)oc3cc(O)cc(O)c3c2=O)[C@H](O)[C@@H](O)[C@@H]1O [Tiliroside] | -0.0226
C[C@H]1O[C@H](OC[C@H]2O[C@@H](Oc3c(-c4ccc(O)cc4)oc4cc(O)cc(O)c4c3=O)[C@H](O)[C@@H](O)[C@@H]2O)[C@@H](O)[C@@H](O)[C@@H]1O [Kaempferol-3-O-Rutinoside] | -0.078
COc1ccc(-c2cc(=O)c3c(O)cc(O[C@@H]4O[C@H](CO[C@@H]5O[C@@H](C)[C@H](O)[C@@H](O)[C@H]5O)[C@@H](O)[C@H](O)[C@H]4O)cc3o2)cc1 [Linarin] | 0.00777
O=C(/C=C/c1ccc(O)c(O)c1/C=C/c1ccc(O)c(O)c1)O[C@H](Cc1ccc(O)c(O)c1)C(=O)O [Salvianolic Acid A] | 0.0119
COc1ccc2c(c1OC)CN(C)CCc1cc3c(cc1C(=O)C2)OCO3 [Allocryptopine] | 0.04
C[C@]1(O)C[C@@H](O)[C@]2(O)C=CO[C@@H](O[C@H]3O[C@H](CO)[C@@H](O)[C@H](O)[C@H]3O)[C@@H]21 [Harpagide] | -0.126
CC(C)=CCOc1c2ccoc2cc2oc(=O)ccc12 [Isoimperatorin] | 0.0188 ± 0.0059
CC(CC(=O)C[C@@H](C)[C@H]1CC(=O)[C@@]2(C)C3=C(C(=O)[C@@H](O)[C@]12C)[C@@]1(C)CC[C@H](O)C(C)(C)[C@@H]1C[C@@H]3O)C(=O)O (stereo not given in full) [Ganoderic Acid G] | 0.106
O=C1/C(=C2\Nc3ccccc3C2=O)Nc2ccccc21 [Indigotin] | -0.105
CC1(C)[C@@H](O[C@H]2O[C@H](C(=O)O)[C@@H](O)[C@H](O)[C@H]2O[C@@H]2O[C@H](C(=O)O)[C@@H](O)[C@H](O)[C@H]2O)CC[C@]2(C)[C@H]3C(=O)C=C4[C@@H]5C[C@@](C)(C(=O)O)CC[C@]5(C)CC[C@@]4(C)[C@]3(C)CC[C@@H]12 [Monoammonium Glycyrrhizinate] | -0.00605
C=C1CCC[C@]2(C)C=C3OC(=O)C(C)=C3C[C@@H]12 [Atractylenolide I] | 0.0435
COc1cccc(OC)c1C(=O)OCc1cc(O)ccc1O[C@@H]1O[C@H](CO)[C@@H](O)[C@H](O)[C@H]1O [Curculigoside] | 0.0401
O=C(O)c1cc(O)c(O)c(O)c1 [Gallic acid] | -0.11

SMILES | HR repair efficiency (log10)
CC(C)(O)CC[C@@H](O)C(C)(O)[C@H]1CC[C@@]2(O)C3=CC(=O)[C@@H]4C[C@@H](O)[C@@H](O)C[C@]4(C)[C@H]3CC[C@]12C (stereo partly drawn) [Β-Hydroxyecdysone] | 0.056
O=C1Nc2ccccc2/C1=C1/Nc2ccccc2C1=O [Indirubin] | -0.00679
C[C@@H]1O[C@@H](OC[C@H]2O[C@@H](Oc3cc(O)c4c(c3)O[C@H](c3ccc(O)c(O)c3)CC4=O)[C@H](O)[C@@H](O)[C@@H]2O)[C@H](O)[C@H](O)[C@H]1O [Eriocitrin] | -0.0151
CC(C)=CCc1c(-c2ccc(O)cc2O)oc2c([C@H]3C=C(C)C[C@@H](c4ccc(O)cc4O)[C@@H]3C(=O)c3ccc(O)cc3O)c(O)cc(O)c2c1=O [Kuwanon G] | 0.129
C[C@H](CCC(=O)O)[C@H]1CC[C@H]2[C@@H]3[C@H](O)C[C@@H]4C[C@H](O)CC[C@]4(C)[C@H]3CC[C@]12C [Chenodeoxycholic Acid] | 0.00712
COc1ccc2cc3[n+](cc2c1OC)CCc1cc2c(cc1-3)OCO2 [Berberine hydrochloride] | -0.283
O[C@@H]1[C@@H](O)[C@@H](OC/C=C/c2ccccc2)O[C@H](CO[C@@H]2OC[C@H](O)[C@H](O)[C@H]2O)[C@H]1O [Rosavin] | 0.148
COc1cc2oc(=O)ccc2c(OC)c1C[C@@H](O)C(C)(C)O [Toddalolactone] | 0.018
COC(=O)C1=CO[C@@H](O[C@@H]2O[C@H](CO)[C@@H](O)[C@H](O)[C@H]2O)[C@H]2[C@@H]1[C@H](O)C[C@]2(C)OC(C)=O [8-O-Acetyl Shanzhiside Methyl Ester] | -0.109
C[C@H]1O[C@@H](O[C@H]2CC[C@@]3(C)[C@@H](CC[C@]4(C)[C@@H]3C=C[C@]35OC[C@@]6(CCC(C)(C)C[C@H]63)[C@@H](O)C[C@]54C)[C@]2(C)CO)[C@H](O)[C@@H](O[C@@H]2O[C@H](CO)[C@@H](O)[C@H](O)[C@H]2O)[C@H]1O [Saikosaponin a] | -0.315
CCCCCCCC/C=C\CCCCCCCC(=O)OCC(COC(=O)CCCCCCC/C=C\CCCCCCCC)OC(=O)CCCCCCC/C=C\CCCCCCCC [Glycerol Trioleate] | 0.0182
C[C@]12C[C@@H](O)[C@@H]3C[C@@]1(O[C@@H]1O[C@H](CO)[C@@H](O)[C@H](O)[C@H]1O)[C@@]3(COC(=O)c1ccccc1)C(=O)O2 [Albiflorin] | 0.153
COc1c2c(cc3oc(C)cc(=O)c13)O[C@H](C(C)(C)O)C2 [5-O-Methylvisamminol] | -0.14
CC1CCC(C(C)C)C(O)C1 (racemic) [dl-Menthol] | 0.0753
Cc1cc(O)c(C(=O)CCC(C)C)c(=O)o1 [Pogostone] | -0.0091
C[C@@]12C[C@H](c3ccoc3)O[C@@]13C[C@H](OC3=O)[C@H]1[C@H]2C[C@@H]2C[C@H]1C(=O)O2 [Diosbulbin B] | 0.0545
C=C[C@@H]1[C@@H](O[C@@H]2O[C@H](CO)[C@@H](O)[C@H](O)[C@H]2O)OC=C(C(=O)OC)[C@@H]1CCOC(=O)c1cc(O)c(O)c(O)c1 [Cornuside I] | 0.0608
C=C[C@H]1[C@H](O[C@@H]2O[C@H](CO)[C@@H](O)[C@H](O)[C@H]2O)OC=C2C(=O)OCC[C@]21O [Swertiamarin] | -0.0353
C=C1CCC[C@]2(C)C[C@]3(O)OC(=O)C(C)=C3C[C@@H]12 [Atractylenolide Ⅲ] | 0.0176
COC(=O)C1=CO[C@@H](O)[C@@H]2C(CO)=CC[C@H]12 [Genipin] | 0.00524
